Assay results taken from publication PMC5540273 (PLoS ONE, 2017).

Experiments:
Conditions in all cases: concentration: 1 μM,replicates: in singlicate; n = 1
[1] = test system: JAK1(JH2domain-pseudokinase)
[2] = test system: JAK2(JH1domain-catalytic)
[3] = test system: JAK3(JH1domain-catalytic)
JNK1 = test system: T1, JNK1
T1 construct: gene MAPK8

JNK2 = test system: T2, JNK2
T2 construct: gene MAPK9

JNK3 = test system: T3, JNK3
T3 construct: gene MAPK10

KIT-autoinhibited = test system: KIT-autoinhibited
KIT = test system: KIT
LATS1 = test system: LATS1
LATS2 = test system: LATS2
LCK = test system: LCK
LIMK1 = test system: LIMK1
LIMK2 = test system: LIMK2
LKB1 = test system: T4, LKB1
T4 construct: gene STK11

LOK = test system: T5, LOK
T5 construct: gene STK10

LRRK2 = test system: LRRK2
LTK = test system: LTK
LYN = test system: LYN
LZK = test system: T6, LZK
T6 construct: gene MAP3K13

MAK = test system: MAK
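Also: KINOMEscan kinase panel screen.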

Row | Structure (SMILES) | %Inh [1] [%] | %Inh [2] [%] | %Inh [3] [%] | %Inh (JNK1) [%] | %Inh (JNK2) [%] | %Inh (JNK3) [%] | %Inh (KIT-autoinhibited) [%] | %Inh (KIT) [%] | %Inh (LATS1) [%] | %Inh (LATS2) [%] | %Inh (LCK) [%] | %Inh (LIMK1) [%] | %Inh (LIMK2) [%] | %Inh (LKB1) [%] | %Inh (LOK) [%] | %Inh (LRRK2) [%] | %Inh (LTK) [%] | %Inh (LYN) [%] | %Inh (LZK) [%] | %Inh (MAK) [%]
1 | COc1cc2ncn(-c3cc(OCC4CCCCC4)c(C(N)=O)s3)c2cc1OC [GSK204559] | 0 | 0 | 0 | 20 | 27 | 19 | 0 | 31 | 0 | 7 | 37 | 2 | 13 | 0 | 63 | 20 | 10 | 0 | 0 | 18
2 | Cc1ccc(CC(=O)N2CCc3cc(-c4cn(C)c5ncnc(N)c45)ccc32)cc1 [GSK2634758] | 0 | 0 | 0 | 13 | 12 | 0 | 0 | 98.6 | 0 | 9 | 38 | 0 | 0 | 19 | 87 | 0 | 24 | 23 | 24 | 4
3 | O=C(Nc1n[nH]c2cc(-c3ccco3)ccc12)C1CC1 [SB-737447] | 63 | 27 | 30 | 38 | 17 | 32 | 7 | 23 | 0 | 10 | 3 | 0 | 0 | 0 | 3 | 0 | 0 | 0 | 0 | 4
4 | Cl.Nc1n[nH]c2cc(-c3ccccn3)ccc12 [GSK2189892] | 14 | 31 | 0 | 0 | 0 | 0 | 0 | 4 | 0 | 9 | 12 | 0 | 0 | 12 | 0 | 0 | 0 | 0 | 0 | 29
5 | N#Cc1cccc(C(=O)NC2CCN(c3ccnc(Nc4ccc(F)cc4)n3)C2)c1 (centres unmarked) [GSK1379708] | 0 | 16 | 0 | 26 | 34 | 17 | 0 | 9 | 0 | 0 | 22 | 0 | 0 | 0 | 0 | 0 | 0 | 0 | 0 | 18
6 | COc1cc(Nc2nccc(N3CCC(NC(=O)c4cccc(C#N)c4)C3)n2)cc(OC)c1OC (centres unmarked) [GSK1379751] | 2 | 98 | 22 | 30 | 15 | 33 | 0 | 43 | 0 | 0 | 0 | 92.6 | 17 | 0 | 0 | 0 | 2 | 0 | 33 | 7
7 | COC(=O)Nc1nc2cc(Oc3ccc(NC(=O)Nc4cc(C(F)(F)F)ccc4Cl)cc3)ccc2[nH]1.Cl [GW697465] | 0 | 25 | 0 | 20 | 61 | 8 | 0 | 100 | 100 | 0 | 98.9 | 11 | 0 | 14 | 99.7 | 11 | 36 | 75 | 44 | 20
8 | CN(c1ccccc1CNc1nc(Nc2ccc3c(c2)CC(=O)N3)ncc1C(F)(F)F)S(C)(=O)=O | 66 | 98.6 | 99.2 | 64 | 66 | 63 | 0 | 38 | 65 | 76 | 78 | 0 | 0 | 0 | 57 | 20 | 81 | 26 | 0 | 16
9 | C[C@@H](Oc1cc(-n2cnc3cc(-c4ccncc4)ccc32)sc1C(N)=O)c1ccccc1Cl [GSK479719] | 0 | 58 | 48 | 7 | 10 | 11 | 0 | 64 | 10 | 0 | 54 | 31 | 0 | 0 | 99.8 | 4 | 0 | 0 | 0 | 0
10 | Cl.Cl.NC[C@H](CC1CCCCC1)NC(=O)c1ccc(-c2ccnc3[nH]ccc23)s1 [GSK1581428] | 0 | 97.2 | 99.7 | 18 | 11 | 8 | 0 | 65 | 89 | 95.3 | 37 | 0 | 0 | 50 | 31 | 49 | 0 | 0 | 0 | 0
11 | COC(=O)c1cccc(NC(=O)NC2CCN(c3ccnc(Nc4cc(OC)c(OC)c(OC)c4)n3)C2)c1 (centres unmarked) [GSK1379767] | 13 | 82 | 0 | 16 | 20 | 28 | 0 | 77 | 0 | 17 | 7 | 0 | 35 | 0 | 45 | 0 | 83 | 0 | 54 | 36
12 | CN(c1ccc2c(c1)nc(NCc1ccc(F)cc1)n2C)c1ccnc(Nc2ccc(CS(C)(=O)=O)cc2)n1.Cl [GW813244] | 56 | 54 | 100 | 42 | 39 | 0 | 69 | 99.9 | 10 | 0 | 67 | 33 | 0 | 29 | 99.5 | 0 | 48 | 68 | 0 | 2
13 | O=C(Nc1ccc(Oc2ccc3nc(NC(=O)C4CC4)cn3n2)c(F)c1)c1cccn(-c2ccccc2)c1=O | 0 | 0 | 0 | 0 | 0 | 0 | 0 | 100 | 0 | 0 | 0 | 33 | 29 | 0 | 99.5 | 0 | 29 | 36 | 0 | 10
14 | COc1cccc(CNC(=O)NC2CCN(c3ccnc(Nc4cc(OC)c(OC)c(OC)c4)n3)C2)c1 (centres unmarked) [GSK1379765] | 11 | 89 | 0 | 29 | 9 | 25 | 0 | 60 | 0 | 5 | 34 | 9 | 82 | 0 | 49 | 0 | 78 | 0 | 32 | 31
15 | CCCC(=O)Nc1n[nH]c2ncccc12 [SB-601436] | 4 | 18 | 0 | 20 | 6 | 1 | 0 | 0 | 40 | 0 | 14 | 0 | 0 | 0 | 3 | 0 | 4 | 0 | 0 | 7
16 | CN1CCN(CCCNc2nccc(-c3c(-c4ccc(F)cc4)nn4cc(C(N)=O)ccc34)n2)CC1 [GW622475] | 0 | 0 | 0 | 92.1 | 99.6 | 99.6 | 2 | 66 | 0 | 7 | 51 | 0 | 9 | 0 | 0 | 2 | 39 | 0 | 0 | 50
17 | Cn1ccc2ncnc(Oc3ccc(NC(=O)Nc4cncc(C(F)(F)F)c4)c(Cl)c3)c21 | 0 | 0 | 0 | 0 | 0 | 0 | 17 | 99.9 | 0 | 0 | 50 | 0 | 0 | 0 | 99.2 | 0 | 16 | 32 | 0 | 0
18 | NC(=O)c1ccc(-c2cc3ncnc(SCC(=O)O)c3s2)cc1 | 50 | 0 | 22 | 22 | 0 | 0 | 22 | 68 | 0 | 0 | 2 | 0 | 21 | 18 | 0 | 11 | 0 | 23 | 2 | 45
19 | O=C(Nc1ccccc1)c1cccc(Oc2ccc3nccn3n2)c1 | 10 | 10 | 6 | 8 | 1 | 6 | 8 | 98.4 | 0 | 91.6 | 13 | 12 | 23 | 0 | 7 | 0 | 20 | 4 | 0 | 32
